Source: PubChem BioAssay AID1159580 (chemical genetic matrix, 2015)
Hit rate of the full screen: of about 5,500 compounds, about 2,000 (36%) were called active. Not shown: some 18% with an inconclusive outcome. Rule as the data show it: active = normalized growth mostly below about 0.91 (no sharp cut-off); inconclusive = no clear call, values can overlap the other calls; inactive = mostly above about 0.92. The list shows a part of the results.

Assay: chemical genetic growth profiling, strain panel (AID 1159580);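 also: tested at 20 µM; growth read once vehicle control cultures reached saturation at 30 °C; 1 = growth at the plate median or of vehicle wells; lower values mean less growth of the strain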
Settings: growth OD
[1] = S. cerevisiae deletion strains, locus YAL013W, strain DEP1, hits give low values
[2] = S. cerevisiae deletion strains, locus YBR229C, strain ROT2, hits give low values
[3] = S. cerevisiae deletion strains, locus YDL101C, strain DUN1, hits give low values
[4] = S. cerevisiae deletion strains, locus YDR150W, strain NUM1, hits give low values
[5] = S. cerevisiae deletion strains, locus YEL061C, strain CIN8, hits give low values
[6] = S. cerevisiae deletion strains, locus YGR078C, strain PAC10, hits give low values
[7] = S. cerevisiae deletion strains, locus YHR030C, strain SLT2, hits give low values
[8] = S. cerevisiae deletion strains, locus YHR087W, strain rtc3, hits give low values
[9] = S. cerevisiae deletion strains, locus YJR043C, strain POL32, hits give low values
[10] = S. cerevisiae deletion strains, locus YJR075W, strain HOC1, hits give low values
[11] = S. cerevisiae deletion strains, locus YLR039C, strain RIC1, hits give low values
[12] = S. cerevisiae deletion strains, locus YLR058C, strain SHM2 (second series), hits give low values
[13] = S. cerevisiae deletion strains, locus YLR085C, strain ARP6, hits give low values
[14] = S. cerevisiae deletion strains, locus YLR262C, strain YPT6, hits give low values
[15] = S. cerevisiae deletion strains, locus YML094W, strain GIM5, hits give low values
[16] = S. cerevisiae deletion strains, locus YMR219W, strain ESC1, hits give low values
[17] = S. cerevisiae deletion strains, locus YMR263W, strain SAP30, hits give low values
[18] = S. cerevisiae deletion strains, locus YNL153C, strain GIM3, hits give low values
[19] = S. cerevisiae deletion strains, locus YNL298W, strain CLA4 (second series), hits give low values
[20] = S. cerevisiae deletion strains, locus YNL322C, strain KRE1, hits give low values
[21] = S. cerevisiae deletion strains, locus YNR030W, strain Alg12, hits give low values
[22] = S. cerevisiae deletion strains, locus YOL006C, strain TOP1, hits give low values
[23] = S. cerevisiae deletion strains, locus YPL055C, strain LGE1, hits give low values
[24] = S. cerevisiae deletion strains, locus YPL241C, strain CIN2, hits give low values
[25] = S. cerevisiae deletion strains, locus YPR135W, strain CTF4, hits give low values
[26] = S. cerevisiae strains, strain wild type, hits give low values

Measured: normalized growth

N/C(=N/OC(=O)C(Cl)Cl)c1cccc(Cl)c1Cl
inactive: [1] 1.02 | [2] 0.978 | [3] 0.943 | [4] 1 | [5] 0.997 | [6] 0.973 | [7] 0.94 | [8] 0.971 | [9] 0.979 | [10] 0.925 | S. cerevisiae deletion strains, locus YKL190W, strain CNB1, hits give low values 0.982 | [11] 0.936 | [12] 0.968 | [13] 1.04 | [14] 0.921 | [15] 1.03 | [16] 0.984 | [17] 0.992 | [18] 1.01 | [19] 0.965 | [20] 0.98 | [21] 1 | [22] 0.939 | [23] 1.03 | [24] 0.907 | [25] 1.22 | [26] 0.972

NC(=S)c1ccc2nonc2c1
inactive: [1] 0.999 | [2] 1 | [3] 0.984 | S. cerevisiae deletion strains, locus YDL134C, strain PPH21, hits give low values 0.986 | [4] 0.927 | [5] 1 | [6] 1 | S. cerevisiae deletion strains, locus YGR229C, strain SMI1, hits give low values 0.994 | [7] 0.991 | [8] 0.996 | [9] 1.02 | [10] 1.01 | [11] 1.04 | [12] 1 | [13] 0.945 | [14] 1.02 | [15] 0.982 | [16] 0.992 | [17] 1.03 | S. cerevisiae deletion strains, locus YMR307W, strain GAS1, hits give low values 1.03 | [18] 1.01 | [19] 1.02 | [20] 0.996 | [21] 0.988 | [22] 0.976 | [23] 1.09 | [24] 0.963 | [25] 1.13 | [26] 0.994

N/C(=N/OC(=O)c1ccccc1Cl)c1ccc2nonc2c1
active: [7] 0.825
inactive: S. cerevisiae deletion strains, locus YAR019C, strain CDC15, hits give low values 0.967 | S. cerevisiae deletion strains, locus YBL105C, strain PKC1, hits give low values 0.963 | S. cerevisiae deletion strains, locus YBR135W, strain CKS1, hits give low values 0.962 | S. cerevisiae deletion strains, locus YBR136W, strain MEC1, hits give low values 0.966 | S. cerevisiae deletion strains, locus YBR160W, strain CDC28, hits give low values 0.959 | S. cerevisiae deletion strains, locus YDL017W, strain CDC7, hits give low values 0.968 | S. cerevisiae deletion strains, locus YDL028C, strain MPS1, hits give low values 0.964 | [3] 0.977 | S. cerevisiae deletion strains, locus YDL108W, strain KIN28, hits give low values 0.973 | S. cerevisiae deletion strains, locus YDL132W, strain cdc53, hits give low values 0.958 | S. cerevisiae deletion strains, locus YDL214C, strain PRR2, hits give low values 0.978 | S. cerevisiae deletion strains, locus YDR052C, strain DBF4, hits give low values 0.976 | S. cerevisiae deletion strains, locus YDR054C, strain cdc34, hits give low values 0.95 | S. cerevisiae deletion strains, locus YDR226W, strain ADK1, hits give low values 0.975 | S. cerevisiae deletion strains, locus YDR477W, strain SNF1, hits give low values 0.989 | S. cerevisiae deletion strains, locus YER123W, strain YCK3, hits give low values 0.977 | S. cerevisiae deletion strains, locus YER133W, strain GLC7, hits give low values 0.961 | S. cerevisiae deletion strains, locus YFL009W, strain cdc4, hits give low values 0.965 | S. cerevisiae deletion strains, locus YFL029C, strain CAK1, hits give low values 0.963 | S. cerevisiae deletion strains, locus YFR003C, strain YPI1, hits give low values 0.972 | S. cerevisiae deletion strains, locus YFR019W, strain FAB1, hits give low values 0.956 | S. cerevisiae deletion strains, locus YFR028C, strain CDC14, hits give low values 0.977 | S. cerevisiae deletion strains, locus YGR040W, strain KSS1, hits give low values 0.976 | S. cerevisiae deletion strains, locus YGR052W, strain FMP48, hits give low values 1.05 | S. cerevisiae deletion strains, locus YGR092W, strain DBF2, hits give low values 0.847 | S. cerevisiae deletion strains, locus YHR079C, strain IRE1, hits give low values 0.963 | S. cerevisiae deletion strains, locus YHR082C, strain KSP1, hits give low values 1.01 | S. cerevisiae deletion strains, locus YHR205W, strain SCH9, hits give low values 0.971 | S. cerevisiae deletion strains, locus YIL147C, strain SLN1, hits give low values 0.96 | S. cerevisiae deletion strains, locus YJL095W, strain BCK1, hits give low values 0.904 | S. cerevisiae deletion strains, locus YJL128C, strain PBS2, hits give low values 0.985 | S. cerevisiae deletion strains, locus YJL157C, strain FAR1, hits give low values 0.977 | S. cerevisiae deletion strains, locus YJR016C, strain ILV3, hits give low values 0.966 | S. cerevisiae deletion strains, locus YJR066W, strain TOR1 (second series), hits give low values 0.915 | S. cerevisiae deletion strains, locus YJR066W, strain TOR1, hits give low values 0.947 | S. cerevisiae deletion strains, locus YKL048C, strain ELM1, hits give low values 0.985 | S. cerevisiae deletion strains, locus YKL067W, strain YNK1, hits give low values 0.986 | S. cerevisiae deletion strains, locus YKL101W, strain HSL1, hits give low values 0.991 | S. cerevisiae deletion strains, locus YKL193C, strain SDS22, hits give low values 0.965 | S. cerevisiae deletion strains, locus YKL203C, strain TOR2, hits give low values 1.01 | S. cerevisiae deletion strains, locus YLR113W, strain HOG1, hits give low values 0.96 | S. cerevisiae deletion strains, locus YLR133W, strain CKI1, hits give low values 0.994 | S. cerevisiae deletion strains, locus YLR403W, strain SFP1, hits give low values 0.96 | S. cerevisiae deletion strains, locus YML070W, strain DAK1, hits give low values 0.99 | S. cerevisiae deletion strains, locus YMR001C, strain CDC5, hits give low values 0.97 | S. cerevisiae deletion strains, locus YMR205C, strain PFK2 (second series), hits give low values 0.984 | S. cerevisiae deletion strains, locus YMR277W, strain FCP1, hits give low values 0.963 | S. cerevisiae deletion strains, locus YNL006W, strain LST8, hits give low values 0.974 | S. cerevisiae deletion strains, locus YNL020C, strain ARK1, hits give low values 0.98 | S. cerevisiae deletion strains, locus YNL161W, strain CBK1, hits give low values 0.973 | S. cerevisiae deletion strains, locus YNL183C, strain NPR1, hits give low values 0.955 | S. cerevisiae deletion strains, locus YNL207W, strain RIO2, hits give low values 0.964 | S. cerevisiae deletion strains, locus YNL222W, strain SSU72, hits give low values 0.968 | S. cerevisiae deletion strains, locus YNL307C, strain MCK1 (second series), hits give low values 0.982 | S. cerevisiae deletion strains, locus YOL078W, strain AVO1, hits give low values 0.972 | S. cerevisiae deletion strains, locus YOL136C, strain PFK27, hits give low values 0.983 | S. cerevisiae deletion strains, locus YOR061W, strain CKA2, hits give low values 0.985 | S. cerevisiae deletion strains, locus YOR119C, strain RIO1, hits give low values 1.07 | S. cerevisiae deletion strains, locus YOR231W, strain MKK1, hits give low values 0.96 | S. cerevisiae deletion strains, locus YOR329C, strain SCD5, hits give low values 0.97 | S. cerevisiae deletion strains, locus YPL031C, strain PHO85, hits give low values 0.966 | S. cerevisiae deletion strains, locus YPL153C, strain RAD53, hits give low values 0.959 | S. cerevisiae deletion strains, locus YPL204W, strain HRR25, hits give low values 0.95 | S. cerevisiae deletion strains, locus YPL209C, strain IPL1, hits give low values 0.968 | S. cerevisiae deletion strains, locus YPL256C, strain CLN2, hits give low values 0.963 | S. cerevisiae deletion strains, locus YPR025C, strain CCL1, hits give low values 0.962 | S. cerevisiae deletion strains, locus YPR106W, strain ISR1, hits give low values 0.981 | S. cerevisiae deletion strains, locus YPR111W, strain DBF20, hits give low values 0.974 | S. cerevisiae deletion strains, strain NNK1, hits give low values 0.98 | S. cerevisiae deletion strains, strain TSCII, hits give low values 0.962
